Screening results as filed in PubChem BioAssay.
Shiga inhibitor – A qHTS for Small Molecule Inhibitors of Shiga Toxin. Vero cells, Shiga toxin protein synthesis inhibition reporter. inhibition, % at 38.7 µM. AID 2315, 2010. 290,000 compounds, 9.2% hits; in the data active = inhibition mostly above about 28%, no sharp cut-off; inactive = mostly below about 43%
AmpC inh no detg – qHTS Inhibitors of AmpC Beta-Lactamase (assay without detergent); AmpC nitrocefin hydrolysis, absorbance 480 nm, 0.0001% Triton; Potency, µM (series often up to 57.1 µM), most hits filed as inhibitors; 330,000 compounds, 0.52% hits; AID 485341, 2010; also: nearly all actives have a fitted effect of over 20% in size
Target sequence (P00811 whole entry, looked up): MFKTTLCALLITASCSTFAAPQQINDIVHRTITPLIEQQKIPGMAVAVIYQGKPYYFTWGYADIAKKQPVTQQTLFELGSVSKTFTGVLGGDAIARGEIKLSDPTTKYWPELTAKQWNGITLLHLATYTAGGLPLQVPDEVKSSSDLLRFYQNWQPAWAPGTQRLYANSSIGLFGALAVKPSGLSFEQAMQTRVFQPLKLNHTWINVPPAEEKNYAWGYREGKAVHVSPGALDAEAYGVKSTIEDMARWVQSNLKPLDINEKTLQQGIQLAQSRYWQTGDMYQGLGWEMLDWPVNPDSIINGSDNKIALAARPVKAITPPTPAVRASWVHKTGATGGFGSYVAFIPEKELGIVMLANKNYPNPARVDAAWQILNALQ
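20 mM phosphate pH 7.0 + 0.01% (detergent screen) or 0.0001% Triton X-100; 5.3 nM AmpC reagent; cpd preinc 15 min RT; nitrocefin (800 uM stock) to start; A480 q20 s × 4 min; Activity was normalised to no-enzyme and no-compound control wells.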
AmpC detergent – qHTS Inhibitors of AmpC Beta-Lactamase (assay with detergent) | AmpC hydrolysis of nitrocefin, absorbance 480 nm, 0.01% Triton | Potency, µM (series often up to 114 µM), hits mostly inhibitors | 370,000 compounds, 0.041% hits; also: nearly all actives have a fitted effect of over 25% in size
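20 mM phosphate pH 7.0 + 0.01% (detergent screen) or 0.0001% Triton X-100; 5.3 nM AmpC reagent; cpd preinc 15 min RT; nitrocefin (800 uM stock) to start; A480 q20 s × 4 min; Activity was normalised to no-enzyme and no-compound control wells.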
NS1 inh – qHTS Assay for Inhibitors of Influenza NS1 Protein Function; Potency, µM (titrated, usually from 46.1 µM); AID 2326, 2010; 270,000 compounds, 0.4% hits; calls by dose curve; also: actives are rising curves; nearly all actives have a fitted effect of over 50% in size
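In this qHTS, NS1 from influenza A is expressed in budding yeast, where it slows growth. Cells are switched from glucose to 2% galactose medium (pH 6.0, -URA), treated with compound, and growth recovery is read at OD600.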
Cycloheximide cs – Cycloheximide Counterscreen for Small Molecule Inhibitors of Shiga Toxin; AID 2314, 2010; max response, %; cell reporter, cycloheximide protein synthesis inhibition counterscreen; 300,000 compounds, 12% hits; in the data active = max response mostly above about 13%, no sharp cut-off; inactive = mostly below about 14%; also: read at 38.3 µM for the half of the compounds with a filed dose
Numbers stand for hits; - = inactive; ? = inconclusive; . = no result given; + = active, no number; ! = a repeat was not active; [ ] = remark or other dose. Only a selection was taken, and hits are over-represented in it overall. Unless noted, calls follow the shape of the dose curve; as a rule, active = well fitted curve in the direction sought with a large enough effect; inconclusive = small, poorly fitted or top-dose-only effect, or another doubt; inactive = no such curve, though single readings can be large; an effect the other way counts as inactive or inconclusive.

SMILES	Shiga inhibitor	AmpC inh no detg	AmpC detergent	NS1 inh	Cycloheximide cs
CC1CCN(C(=O)CSc2nc3ccccc3[nH]2)CC1	65.7	-	-	-	59.4
Clc1ccccc1-c1nc(-c2ccccc2)n[nH]1	125	-	-	-	53
Cc1ccccc1C(=O)NCC(c1cccnc1)N1CCc2ccccc21 (stereo unspecified)	.	.	-	.	.
Nc1nnc(SCc2ccccc2Cl)s1	-	.	?	-	-
CCOC(=O)C(N)CSC1CC(=O)N(c2ccc(C(=O)OC)cc2)C1=O (stereo unspecified)	-	-	?	-	-
Cc1ccc(C)c(OCc2cc(C(=O)N3C[C@@H](C)O[C@@H](C)C3)no2)c1	87	-	-	-	48
CCOCCCN1CN(S(=O)(=O)c2ccc(Cl)cc2)c2nc3ccccc3nc21	-	-	-	-	-
O=C(CCNC(=O)c1ccc([N+](=O)[O-])cc1)Nc1nc2ccccc2[nH]1	.	-	-	.	.
Cc1ccc(C(=O)N2CC(C)OC(C)C2)c(Cl)c1 (stereo unspecified)	-	-	-	-	-
O=C(Nc1cc(Sc2ccccn2)cc([N+](=O)[O-])c1)c1ccc(Cl)cc1	-	32µM	-	-	21
O=C(NCCN1CCC(Cc2ccccc2)CC1)C1CCN(S(=O)(=O)N2CCC3(CC2)OCCO3)CC1	-	-	-	.	-
CN(c1ccc(C(=O)NCCSC(C)(C)C)cc1)S(=O)(=O)c1ccccc1	-	-	-	-	11
O=C(NCc1ccc2c(c1)OCO2)c1ccc(COc2cc(Cl)ccc2Cl)o1	-	-	?	-	-
COc1ccc(CCNC(=O)CCc2cn(Cc3ccccc3Cl)c3ccccc23)c(OC)c1	.	.	-	.	.
Cc1cccc2sc(NC(=O)C3CCN(C(=O)c4ccco4)CC3)nc12	-	-	-	-	38
O=C(COC(=O)CNS(=O)(=O)c1cccc(Br)c1)NC(=O)Nc1ccc2c(c1)OCCO2	63	-	?	-	35
Brc1ccc(Oc2ncc(CN3CCN(c4ccccc4)CC3)s2)cc1	-	-	-	-	-
COC(=O)c1ccc(-c2ncc[nH]2)cc1	-	-	-	-	24
Cc1cccc2[nH]c(SCC(=O)O)nc12	-	-	?	.	-
O=c1cc(CSc2nnc(Nc3ccccc3)s2)nc2sccn12	-	-	-	-	-
Cc1ccc(S(=O)(=O)N(C)CC(=O)OCC(=O)NC(=O)Nc2ccc3c(c2)OCCO3)cc1	68	-	-	-	55
Cc1ccc2nc(CSc3nc(C)cc(C)c3C#N)[nH]c2c1	-	-	-	-	46
COc1ccc(NC2=NCC(C)S2)cc1 (stereo unspecified)	-	-	-	-	17
COc1ccc2oc(-c3ccc(C)c(NC(=O)c4ccc(N5CCCCC5)c([N+](=O)[O-])c4)c3)nc2c1	.	.	-	.	.
C#CCOc1ccc(C2C(C(=O)OC)=C(C)NC3=C2C(=O)c2ccccc23)cc1OCC (stereo unspecified)	.	.	-	.	.
SMILES	Shiga inhibitor	AmpC inh no detg	AmpC detergent	NS1 inh	Cycloheximide cs
Cc1ccc(NC(=O)c2ccc(-n3c(C)nnc3C)cc2)cc1F	.	.	-	.	.
CSc1nc(N)nc(SCC(=O)Nc2ccc(Cl)cc2)c1C#N	43.1	-	-	-	20.3
O=C(Cn1cc2c(n1)CCCCC2)N1CCc2ccccc2C1	-	0.56µM	?	-	-
CC(C)N1C/C(=C/c2ccsc2)C(=O)/C(=C/c2ccsc2)C1	-	-	-	-	15
COC(=O)c1ccccc1NC(=O)CCC(=O)N1CCOc2ccccc21	.	.	-	.	.
CCn1cc(C(=O)NC(=S)Nc2cccc(O)c2)cn1	58	-	-	-	28
Nc1nnc(SCCOc2ccc(Br)cc2)s1	-	-	-	-	18
O=C(O)C1(C(=O)O)CCN(S(=O)(=O)c2ccccc2)CC1	.	.	.	-	.
COc1ccccc1N/C(=N/S(=O)(=O)c1ccc(C)cc1)c1ccccc1	-	-	-	-	-
COc1ccc(C2Cc3ccccc3C(=O)O2)cc1 (stereo unspecified)	+	-	?	?	-
Cc1ccc(N=Cc2c(O)c3ccccc3n(C)c2=O)cc1	-	-	-	-	14
CC(=O)c1c(C)oc2c1cc(O)c1ccccc12	-	-	-	-	20
Cc1ccc(NC(=O)Cc2ccc3c(c2)CCCC3)cc1C	-	-	-	-	23
N#Cc1ccccc1Cn1c(=O)n(Cc2ccc(C(=O)NC3CCN(Cc4ccccc4)CC3)cc2)c(=O)c2ccccc21	.	.	-	.	.
Cc1ccc(S(=O)(=O)NN/C(=N/S(=O)(=O)c2ccccc2)c2ccccc2)cc1	-	-	-	-	-
O=C(O)c1ccc2c(c1)SC1=NS(=O)(=O)CCN12	-	-	-	-	-
Clc1ccccc1Cn1nc(-c2ccccc2)nc1-c1ccccc1	-	-	-	-	18
Cc1ccc(C(=O)Nc2nc3ccc(S(C)(=O)=O)cc3s2)o1	44	-	-	-	34
CN(C)C(=O)c1cc(C(=O)c2ccc(F)cc2Cl)c[nH]1	73	-	-	-	50
Clc1ccccc1Cn1nnc(-c2cccs2)n1	61	-	-	-[9.22 µM]	29
CCOC(=O)c1c(C)[nH]c(C)c1S(=O)(=O)N1CCN(c2ccc(F)cc2)CC1	-	-	-	-	-
Cc1nc(NC(=O)c2ccc(Cl)cc2)nc2cc3c(cc12)OCO3	-	-	-	-	-
COc1cc(C)ccc1OCc1cc(C(=O)N2CCC(c3ccc(F)cc3)C2)no1 (stereo unspecified)	113	-	-	-	58
Cc1nc(-c2ccc(S(=O)(=O)Nc3ccc(OC(F)(F)F)cc3)cc2)co1	.	.	-	.	.
CC(CCc1ccccc1)NC(=O)C(=O)c1c[nH]c2ccccc12 (stereo unspecified)	-	-	-	-	-
SMILES	Shiga inhibitor	AmpC inh no detg	AmpC detergent	NS1 inh	Cycloheximide cs
COCc1cc(=O)n2[nH]c(C)cc2n1	-	-	-	-	-
Clc1ccc(Cn2nc(-c3ccccc3)nc2-c2ccccc2)cc1	-	-	-	-	-
CCC(OC(=O)CNS(=O)(=O)c1ccccc1)C(=O)c1ccccc1 (stereo unspecified)	-	-	?	-	-
COc1ccc(Nc2cc(C)c3ccccc3n2)cc1	103	-	-	.	41
Cc1cccc(Nc2nnc(SCC(=O)NCc3cccs3)s2)c1C	42	-	?	-	-
COc1ccc(-c2noc(CSCC(=O)Nc3cc(OC)c(OC)c(OC)c3)n2)cc1OC	.	.	-	.	.
Cc1ccccc1NC(=O)C1Cc2ccccc2C(=O)O1 (stereo unspecified)	-	-	-	-	14
CC(=O)c1ccc(NS(=O)(=O)c2ccc(N)cc2)cc1	50	-	-	-	28
C=CCNC(=O)Nc1ccc(Cl)cn1	-	-	-	-	-
O=C(NC1CCCCC1)c1cccc(Cn2cc(Cl)cn2)c1	-	-	-	-	-
COc1ccc(NC2=NC(C)(C)CS2)cc1	70	-	-	-	28
Cc1ccc(-n2nc3c(c2NC(=O)c2cccs2)CS(=O)(=O)C3)cc1C	-	-	-	?	-
CC(=O)Nc1ccc(S(=O)(=O)N2CCC(C(=O)N[C@@H](C)C(=O)NC3CCCC3)CC2)cc1	-	-	-	-	-
C=C[C@@H]1CN2CC[C@@H]1C[C@H]2[C@H](O)c1ccnc2ccc(OC)cc12	.	.	.	-	.
